# Assay results as given in PubChem BioAssay (NCATS).
# Inconclusive results are not listed. Entries that show only a call come without a potency. The source made the active and inactive calls. Unless noted, calls follow the shape of the dose curve; as a rule, active = well fitted curve in the direction sought with a large enough effect; inconclusive = small, poorly fitted or top-dose-only effect, or another doubt; inactive = no such curve, though single readings can be large; an effect the other way counts as inactive or inconclusive.
# Assays:
# [1] = Cytometric Cell-Based qHTS for Inhibitors of the mTORC1 Signaling Pathway in MEF (Tsc2-/-, p53-/-) Cells (AID 2660);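 also: Tsc2 and p53 null MEFs carrying empty vector with compound for 24 h; percent of cells above a phospho-rpS6 to PI ratio cutoff in each well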
# Outline: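 Readout: Alexa-488 phospho-rpS6 (Ser235/236) intensity divided by PI intensity, thresholded against 7.5 nM rapamycin wells and reported as % positive cells. PI cell count served as the viability measure. Compound exposure was 24 hrs at 37 degree Celsius.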
# [2] = High Content Imaging Cell-Based qHTS for Inhibitors of the mTORC1 Signaling Pathway in MEF (Tsc2-/-, p53-/-) Cells (AID 2666); conditions: at 38.3 µM (top of the series);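 also: percent of cells scored positive for phospho-rpS6 Ser235/236 immunostaining by imaging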
# Outline: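 Cells were plated, dosed with compound after 24 hrs, and incubated another 24 hrs at 37 degree Celsius. Fixed cells were immunostained for phospho-rpS6 Ser235/236 and counterstained, and the normalized signal was scored as % active cells against rapamycin and DMSO controls.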
# [3] = High Content Imaging Cell-Based qHTS for Inhibitors of the mTORC1 Signaling Pathway in MEF Cells (AID 2667);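 also: Tsc2-/- p53-/- MEFs stably re-expressing wild-type Tsc2 exposed 24 h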
# Outline: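 Immunofluorescence for rpS6 phosphorylation in MEFs of Tsc2-/-, p53-/- background rescued with WT Tsc2. Compound exposure lasted 24 hrs. Inhibition was scored against rapamycin-treated control wells.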
# [4] = target: Ubiquitin carboxyl-terminal hydrolase 2 (Homo sapiens) (UniProt O75604); assay: qHTS Validation Assay for Inhibitors of Ubiquitin-specific Protease USP2a Using CHOP2 as the Reporter (AID 463106)
# Outline: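 10nM USP2 core + cpd, 30min RT; add 25nM Ub-CHOP2/25nM substrate; 60min RT; FI 485/531nm. Buffer Tris pH 8.0, CaCl2, BME, CHAPS. Norm. to NEM = 100% inhibition; time-zero read flags fluorescent artifacts.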
# [5] = target: DNA polymerase III PolC-type (Bacillus subtilis (strain 168)) (UniProt P13267); assay: qHTS Validation Assay for the Inhibitors of DNA Replication in Gram-Positive Bacteria (AID 485295);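 also: reconstituted holoenzyme with PolC plus beta clamp SSB and primase; PicoGreen fluorescence of double-stranded DNA made on primed circular M13 template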
# Outline: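 Inhibition of DNA synthesis by the reconstituted PolC holoenzyme, monitored through PicoGreen staining of dsDNA formed from ssM13Gori, dNTPs and NTPs, with compound preincubation and room-temperature reaction.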
# [6] = target: Tumor susceptibility gene 101 protein (Homo sapiens) (UniProt Q99816); assay: qHTS Validation Assay for Iinhibitors of HIV-1 Budding by Blocking the Interaction of PTAP/TSG101 (AID 485342; calls by dose curve)
# Outline: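 Compound wells held the Tsg101 binding domain (10 uM) and a FITC-conjugated PTAP peptide (50 nM) in buffer at pH 7.5 containing 0.15 M NaCl and 0.01% Tween 20; polarization was recorded after 20 min, r.t.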
# [7] = target: Beta-2 adrenergic receptor (Homo sapiens) (UniProt P07550); assay: qHTS validation assay of beta-arrestin-biased ligands of beta2-adrenergic receptor (AID 485366)
# Outline: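 Tango cells (recombinant beta2-AR with recombinant beta-arrestin; recruitment releases tTA driving luciferase) were treated with compounds titrated up to 46 microM for 18 hr at 37 degrees C. Luminescence gave %Activity, and concentration-response curves were curve-classified.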
# [8] = target: Thioredoxin reductase 1, cytoplasmic (Rattus norvegicus) (UniProt O89049); assay: qHTS Assay for Substrates of Mammalian Selenoprotein Thioredoxin Reductase 1 (TrxR1) (AID 488772);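 also: NADPH fluorescence in the first read after selenite addition and not the 8 min delta; a drop in NADPH fluorescence below the no-compound background marks a TrxR1 substrate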
# Outline: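 Quantitative HTS in Tris-HCl buffer at pH 7.5 with EDTA and Tween-20, using rat TrxR1, 400 uM NADPH and 400 uM selenite (final). A fall in initial NADPH fluorescence relative to background marked substrate behaviour.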
# [9] = target: Thioredoxin reductase 1, cytoplasmic (Rattus norvegicus) (UniProt O89049); assay: qHTS Assay for Inhibitors of Mammalian Selenoprotein Thioredoxin Reductase 1 (TrxR1) (AID 488773); conditions: Potency: inhibition;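 also: drop in NADPH fluorescence over an 8 min run after selenite addition; nearly all actives have a fitted effect of over 40% in size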
# Outline: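 Steps: enzyme (90 nM) plus NADPH (400 uM final), 5 min at ~22 deg C; compound added, 15 min; selenite (400 uM final) added; fluorescence followed for 8 min. Concentration-response curves derived from the normalized delta values.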
# [10] = target: Flap endonuclease 1 (Homo sapiens) (UniProt P39748); assay: qHTS Validation Assay for the Inhibitors of Human Flap endonuclease 1 (FEN1) (AID 488816)
# Outline: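 Readings taken at 0 and 15 min after starting the reaction with 50 nM (final) substrate supplied the signal. Compounds had first sat with 10 nM FEN1 reagent for 15 min at room temperature. Values come from Hill-equation concentration-response fits.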
# [11] = target: M-phase phosphoprotein 8 (Homo sapiens) (UniProt Q99549); assay: qHTS Validation Assay for Inhibitors for MPP8 Chromodomain Interactions with Methylated Histone Tails (AID 488949);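 also: 50 nM MPP8 with 50 nM peptide preformed then compounds added for 30 min; AlphaScreen signal from MPP8 chromodomain bound to biotinylated H3K9me3 peptide; top concentration of the series differs between compounds; nearly all actives have a fitted effect of over 55% in size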
# Outline: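 Chemiluminescent proximity assay: histidine-tag capture via nickel acceptor beads, biotin peptide via streptavidin donor beads. Protein and peptide each at 50 nM, pH 7.4, with 30 min incubations at room temperature for complex formation, compound exposure and bead binding.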
# [12] = target: D(1A) dopamine receptor (Homo sapiens) (UniProt P21728); assay: HTS Assay for Allosteric Agonists of the Human D1 Dopamine Receptor: Primary Screen for Agonists (AID 488981)
# Outline: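 Calcium flux in an inducible, force-coupled HEK293 Trex D1 line (overnight at 30 C): agonist mode is the 180 s kinetic read after compound; potentiator mode is the following 180 s read after dopamine at EC20.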
# [13] = target: D(1A) dopamine receptor (Homo sapiens) (UniProt P21728); assay: HTS Assay for Allosteric Agonists of the Human D1 Dopamine Receptor: Primary Screen for Antagonists (AID 488983);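 also: calcium flux response to an EC80 dopamine challenge measured with no-wash dye; nearly all actives have a fitted effect of over 65% in size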
# Outline: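 Cells are induced with tetracycline and incubated overnight at 30 C, then loaded with calcium dye for 30 to 90 minutes at room temperature. Compound addition is followed by a 180 s read, then an EC80 dopamine addition and another 180 s read.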
# [14] = Validation screen for small molecules that induce genotoxicity in human embryonic kidney (HEK293T) cells expressing luciferase-tagged ELG1 (AID 493106)
# Outline: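 Luminescence from an ELG1-luciferase fusion serves as the read-out, rising when genetic stress elevates ELG1 protein. HEK293T reporter cells (2,000 per well) received 23 nL compound, incubated 16 hr at 37 °C, then ONE-Glo for 30 min at room temperature.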
# [15] = target: ATPase family AAA domain-containing protein 5 (Homo sapiens) (UniProt Q96QE3); assay: Validation screen for small molecules that inhibit ELG1-dependent DNA repair in human embryonic kidney (HEK293T) cells expressing luciferase-tagged ELG1 (AID 493107);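 also: cells co-treated with the DNA-damaging agent 5-fluorouridine alongside compound; inhibitors lower the ELG1-luciferase luminescence signal; nearly all actives have a fitted effect of over 70% in size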
# Outline: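 Luminescence from ONE-Glo, developed 30 min at room temperature, served as read-out of ELG1-luciferase levels. Beforehand, reporter HEK293T cells received 5-fluorouridine plus test compound for 16 hr at 37 °C.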
# [16] = Nrf2 qHTS screen for inhibitors: Validation (AID 493153; active = well fitted inhibition curve with a large enough effect in the main read-out, with a control signal flat, not every such curve was filed as active); conditions: viability change: measured here: cytotoxicity max response
# Outline: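 Luminescence from an ARE-firefly luciferase reporter in A549 cells gives Nrf2 inhibition; an earlier CellTiter-Fluor fluorescent read flags cytotoxicity. Cells in 5% FBS OPTI-MEM received compound dilution series for 18-24 h at 37°C.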
# [17] = qHTS for Inhibitors of Cell Surface uPA Generation: Validation Assay (AID 493164)
# Outline: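 RAW 264.7 cells (4000/well) were plated overnight, then exposed for 18 h at 37 C, 5% CO2 to compounds in a 7-point 1:5 titration (2.45 nM–38.3 uM final). Intracellular ATP was read by ATP-Lite luminescence.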
# [18] = target: Peptidyl-prolyl cis-trans isomerase NIMA-interacting 1 (Homo sapiens) (UniProt Q13526); assay: qHTS Validation Assay to Find Inhibitors of Pin1 (AID 504536; active = well fitted inhibition curve with a large enough effect in the polarisation, with a control signal flat, not every such curve was filed as active; the % refers to the polarisation)
# Outline: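 Fluorescence polarization competition: compounds (titration) displace HiFluor-488-labeled Pin1-1b peptide from Pin1 (0.3 uM final) in pH 7.5 HEPES buffer with DTT, 10 min at room temperature; %Activity normalized to no-enzyme wells, curves fitted.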
# [19] = target: Phosphoglycerate kinase, glycosomal (Trypanosoma brucei brucei) (UniProt P07378); assay: qHTS Validation Assay to Find Inhibitors of Phosphoglycerate Kinase (AID 504547)
# Outline: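 Inhibition of the enzyme is judged by a Kinase-Glo Plus luminescent signal following a one-hour incubation at room temperature. Because 1,3-BPG is unstable, it is made in situ by GAPDH at 100nM final; no-PGK wells define the baseline.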
# [20] = target: phosphoglycerate mutase (Leishmania major) (UniProt Q4Q090); assay: qHTS Validation Assay to Find Inhibitors of Phosphoglycerate Mutase (AID 504548)
# Outline: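 Lm PGAM 1.25nM final; 100 mM TEA pH 7.6, 5 mM MgCl2, 0.01% Tween-20; 45 min RT; Kinase-GloPlus, 10 min; end-point luminescence. Enzyme-free wells as negative controls.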
# [21] = target: Ubiquitin carboxyl-terminal hydrolase 1 (Homo sapiens) (UniProt O94782); assay: Inhibitors of USP1/UAF1: Pilot qHTS (AID 504865);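 also: rhodamine fluorescence freed from ubiquitin-rhodamine substrate followed over time; top concentration of the series differs between compounds; nearly all actives have a fitted effect of over 35% in size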
# Outline: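 Enzyme-free wells gave the negative control, while test wells held 1nM USP1/UAF1 preincubated with compound for 15 min at room temperature. Ub-Rho at 150nM final started the reaction, and fluorescence at 480/540 nm was recorded kinetically.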
# [22] = qHTS for Inhibitors of ATXN expression: Validation (AID 588378); also: nearly all actives have a fitted effect of over 75% in size
# Outline: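 After a 2 h attachment and 24 h compound incubation, HEK293-ATXN2-FFLuc wells are read for fluorescence at 405 nm excitation/525 nm emission as a viability measure, then for Bright-Glo luminescence reflecting ATXN2 expression.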
# [23] = target: Glutaminase kidney isoform, mitochondrial (Homo sapiens) (UniProt O94925); assay: qHTS for Inhibitors of Glutaminase (GLS): LOPAC Validation (AID 624146);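 also: glutamate product detected by oxidase and peroxidase coupled Amplex red fluorescence gain; nearly all actives have a fitted effect of over 60% in size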
# Outline: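 Read-out is an Amplex red fluorescence increase coupled through glutamate oxidase and HRP, measured before and after 30 min room-temperature incubation. hKGA is in 45 mM KH2PO4 (pH 8.2) with 0.02% Tween-20; glutamine added as 1mM solution.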
# [24] = target: Glucagon-like peptide 1 receptor (Homo sapiens) (UniProt P43220); assay: qHTS of GLP-1 Receptor Agonists: LOPAC Validation (AID 624148);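 also: luminescence from a luciferase reporter switched on by cAMP; higher luminescence signal means agonism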
# Outline: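 Agonism scored as increased luciferase luminescence driven by cAMP in HEK293 clones carrying GLP-1R. Cells settled 12 hours, received compound for 4-6 hr at 37 deg C, 5% CO2, and were read after 12 min detection reagent at RT.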
# [25] = qHTS of Nrf2 Activators: LOPAC Validation (AID 624149)
# Outline: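 Luminescence read-out of ARE-luciferase activation: AREc32_Fluc cells treated with compounds for 24 hr at 37 deg C, then lysed with Steady-Glo for 30 min at room temperature before reading.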
# [26] = HTS Assay for Allosteric Antagonists of the Human D2 Dopamine Receptor: Hit Validation in HTRF (AID 624455);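 also: stable D1 dopamine receptor cell line scored for blocking the D1 response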
# Outline: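 First, antagonism was screened by calcium flux in a force-coupled, inducible Hek293 Trex D2 line challenged with EC80 dopamine. Hits then went into an HTRF assay in cells stably expressing D1, testing inhibition of the D1 response.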
# Thioredoxin reductase 1, cytoplasmic (Rattus norvegicus), sequence (O89049 whole entry, looked up): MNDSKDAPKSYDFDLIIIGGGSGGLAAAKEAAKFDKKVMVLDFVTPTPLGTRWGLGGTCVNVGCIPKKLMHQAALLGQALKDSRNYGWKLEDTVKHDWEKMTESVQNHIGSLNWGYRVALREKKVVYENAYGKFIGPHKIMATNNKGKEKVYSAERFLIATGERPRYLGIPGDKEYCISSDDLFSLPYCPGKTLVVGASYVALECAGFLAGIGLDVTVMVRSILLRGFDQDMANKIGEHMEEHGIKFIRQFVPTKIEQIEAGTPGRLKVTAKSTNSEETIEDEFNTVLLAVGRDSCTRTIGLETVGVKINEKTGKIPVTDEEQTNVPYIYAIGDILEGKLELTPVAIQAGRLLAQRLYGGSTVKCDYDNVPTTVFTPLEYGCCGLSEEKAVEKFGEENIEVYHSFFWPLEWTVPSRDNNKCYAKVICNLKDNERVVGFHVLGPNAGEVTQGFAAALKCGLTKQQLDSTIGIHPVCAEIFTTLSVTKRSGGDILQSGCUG
# D(1A) dopamine receptor (Homo sapiens), sequence (P21728 whole entry, looked up): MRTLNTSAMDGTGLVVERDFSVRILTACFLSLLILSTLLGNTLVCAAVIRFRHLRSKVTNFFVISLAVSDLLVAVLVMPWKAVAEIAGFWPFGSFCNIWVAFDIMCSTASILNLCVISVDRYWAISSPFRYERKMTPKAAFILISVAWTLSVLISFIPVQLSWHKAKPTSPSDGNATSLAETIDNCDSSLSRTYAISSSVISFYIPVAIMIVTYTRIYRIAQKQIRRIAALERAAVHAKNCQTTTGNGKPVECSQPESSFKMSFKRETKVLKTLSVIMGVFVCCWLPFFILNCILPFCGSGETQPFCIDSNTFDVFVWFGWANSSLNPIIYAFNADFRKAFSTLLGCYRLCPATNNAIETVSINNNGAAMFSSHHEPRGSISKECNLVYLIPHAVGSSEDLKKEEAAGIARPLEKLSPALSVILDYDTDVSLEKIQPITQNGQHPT
# DNA polymerase III PolC-type (Bacillus subtilis (strain 168)), sequence (P13267 whole entry, looked up): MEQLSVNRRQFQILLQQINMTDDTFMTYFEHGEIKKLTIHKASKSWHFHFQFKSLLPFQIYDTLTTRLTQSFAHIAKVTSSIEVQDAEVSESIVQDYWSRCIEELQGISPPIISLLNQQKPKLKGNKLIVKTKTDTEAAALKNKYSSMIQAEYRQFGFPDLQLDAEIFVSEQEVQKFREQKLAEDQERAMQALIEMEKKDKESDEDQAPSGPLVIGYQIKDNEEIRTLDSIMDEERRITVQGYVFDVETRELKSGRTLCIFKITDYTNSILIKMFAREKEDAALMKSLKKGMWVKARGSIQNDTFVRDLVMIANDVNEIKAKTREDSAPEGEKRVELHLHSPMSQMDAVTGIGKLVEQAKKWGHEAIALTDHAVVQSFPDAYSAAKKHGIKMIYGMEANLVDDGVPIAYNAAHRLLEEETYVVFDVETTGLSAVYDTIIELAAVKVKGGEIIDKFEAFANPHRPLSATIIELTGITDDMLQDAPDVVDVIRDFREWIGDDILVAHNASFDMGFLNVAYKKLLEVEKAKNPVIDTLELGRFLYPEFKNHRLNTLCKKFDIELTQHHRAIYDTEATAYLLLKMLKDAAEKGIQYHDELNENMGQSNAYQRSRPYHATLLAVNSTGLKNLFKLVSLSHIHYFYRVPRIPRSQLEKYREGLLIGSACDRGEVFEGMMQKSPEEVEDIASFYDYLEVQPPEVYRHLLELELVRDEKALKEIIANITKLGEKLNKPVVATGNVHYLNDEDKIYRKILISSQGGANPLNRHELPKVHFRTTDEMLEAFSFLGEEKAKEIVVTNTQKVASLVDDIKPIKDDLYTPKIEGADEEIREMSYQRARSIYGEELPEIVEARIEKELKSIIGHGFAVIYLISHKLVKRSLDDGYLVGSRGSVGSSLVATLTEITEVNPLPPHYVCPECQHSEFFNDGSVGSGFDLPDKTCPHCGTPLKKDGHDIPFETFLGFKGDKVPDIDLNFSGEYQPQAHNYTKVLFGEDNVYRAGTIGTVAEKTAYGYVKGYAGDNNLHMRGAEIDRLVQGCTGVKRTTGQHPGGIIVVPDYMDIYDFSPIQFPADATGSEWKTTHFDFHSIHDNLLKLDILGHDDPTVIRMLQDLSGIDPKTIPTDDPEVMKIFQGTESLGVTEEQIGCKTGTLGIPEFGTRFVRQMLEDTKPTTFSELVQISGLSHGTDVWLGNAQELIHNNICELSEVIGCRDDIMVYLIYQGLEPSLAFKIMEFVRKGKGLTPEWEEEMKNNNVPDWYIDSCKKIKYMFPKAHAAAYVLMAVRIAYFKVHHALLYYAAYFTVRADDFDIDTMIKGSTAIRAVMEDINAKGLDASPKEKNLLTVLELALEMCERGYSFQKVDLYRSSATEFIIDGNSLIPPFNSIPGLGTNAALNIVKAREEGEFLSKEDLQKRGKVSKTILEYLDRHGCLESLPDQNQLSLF
# Peptidyl-prolyl cis-trans isomerase NIMA-interacting 1 (Homo sapiens), sequence (Q13526 whole entry, looked up): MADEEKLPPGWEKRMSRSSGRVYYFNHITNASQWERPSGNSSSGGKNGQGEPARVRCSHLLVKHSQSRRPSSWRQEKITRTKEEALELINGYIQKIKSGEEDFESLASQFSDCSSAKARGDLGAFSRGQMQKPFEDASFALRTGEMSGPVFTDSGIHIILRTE
# Glutaminase kidney isoform, mitochondrial (Homo sapiens), sequence (O94925 whole entry, looked up, canonical isoform): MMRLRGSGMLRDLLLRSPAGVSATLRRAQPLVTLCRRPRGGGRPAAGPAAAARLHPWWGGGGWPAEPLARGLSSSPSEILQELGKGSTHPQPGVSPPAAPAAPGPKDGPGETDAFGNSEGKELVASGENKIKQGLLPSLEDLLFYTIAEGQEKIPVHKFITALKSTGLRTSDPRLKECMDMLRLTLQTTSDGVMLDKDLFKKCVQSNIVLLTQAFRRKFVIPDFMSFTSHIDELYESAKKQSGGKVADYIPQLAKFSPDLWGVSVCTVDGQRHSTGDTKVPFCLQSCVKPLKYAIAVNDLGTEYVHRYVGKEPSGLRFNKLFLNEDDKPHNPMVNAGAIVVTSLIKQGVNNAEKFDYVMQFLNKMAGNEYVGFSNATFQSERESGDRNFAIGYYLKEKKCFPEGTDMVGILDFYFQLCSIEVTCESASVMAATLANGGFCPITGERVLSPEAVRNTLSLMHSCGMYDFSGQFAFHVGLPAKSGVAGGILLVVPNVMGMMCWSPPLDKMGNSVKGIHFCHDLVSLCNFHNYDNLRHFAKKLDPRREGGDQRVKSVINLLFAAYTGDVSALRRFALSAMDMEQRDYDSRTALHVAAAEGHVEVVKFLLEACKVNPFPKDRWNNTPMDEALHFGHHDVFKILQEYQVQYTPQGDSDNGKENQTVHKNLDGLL
# phosphoglycerate mutase (Leishmania major), sequence (Q4Q090 1-553): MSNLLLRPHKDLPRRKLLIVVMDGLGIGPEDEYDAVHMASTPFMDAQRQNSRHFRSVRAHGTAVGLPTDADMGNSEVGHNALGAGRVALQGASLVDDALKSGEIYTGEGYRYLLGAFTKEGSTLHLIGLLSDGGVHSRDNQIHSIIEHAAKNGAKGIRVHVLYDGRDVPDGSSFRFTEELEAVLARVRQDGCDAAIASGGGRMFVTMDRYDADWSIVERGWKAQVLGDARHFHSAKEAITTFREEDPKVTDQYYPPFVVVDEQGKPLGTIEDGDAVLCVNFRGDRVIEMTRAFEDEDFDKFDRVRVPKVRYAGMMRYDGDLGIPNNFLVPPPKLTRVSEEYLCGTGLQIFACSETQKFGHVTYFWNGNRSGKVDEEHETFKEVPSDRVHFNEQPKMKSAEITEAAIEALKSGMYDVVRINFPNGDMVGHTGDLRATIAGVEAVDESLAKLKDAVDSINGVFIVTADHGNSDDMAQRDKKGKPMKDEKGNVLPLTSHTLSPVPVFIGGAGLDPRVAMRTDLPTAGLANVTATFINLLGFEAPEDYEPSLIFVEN
# Ubiquitin carboxyl-terminal hydrolase 1 (Homo sapiens), sequence (O94782 whole entry, looked up): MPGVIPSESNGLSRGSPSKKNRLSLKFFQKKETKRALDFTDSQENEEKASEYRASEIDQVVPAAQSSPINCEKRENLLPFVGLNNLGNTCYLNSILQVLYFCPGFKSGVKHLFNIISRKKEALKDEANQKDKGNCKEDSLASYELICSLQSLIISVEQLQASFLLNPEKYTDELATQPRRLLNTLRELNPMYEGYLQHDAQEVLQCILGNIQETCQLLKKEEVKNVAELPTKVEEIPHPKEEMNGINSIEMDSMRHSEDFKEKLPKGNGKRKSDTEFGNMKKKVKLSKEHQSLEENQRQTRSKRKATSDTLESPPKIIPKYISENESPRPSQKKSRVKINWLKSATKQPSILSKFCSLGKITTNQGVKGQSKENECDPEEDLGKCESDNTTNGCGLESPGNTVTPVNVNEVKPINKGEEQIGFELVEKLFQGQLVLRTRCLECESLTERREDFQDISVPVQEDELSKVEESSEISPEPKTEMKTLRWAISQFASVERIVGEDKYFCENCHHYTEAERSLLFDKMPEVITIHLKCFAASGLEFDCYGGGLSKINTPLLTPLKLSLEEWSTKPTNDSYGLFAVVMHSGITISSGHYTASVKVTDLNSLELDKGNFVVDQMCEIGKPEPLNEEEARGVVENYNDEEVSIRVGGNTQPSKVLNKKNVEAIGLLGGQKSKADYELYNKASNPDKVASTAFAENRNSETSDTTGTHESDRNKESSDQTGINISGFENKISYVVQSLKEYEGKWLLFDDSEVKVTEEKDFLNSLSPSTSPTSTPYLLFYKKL
# Tumor susceptibility gene 101 protein (Homo sapiens), sequence (Q99816 whole entry, looked up, the tested form may be a part): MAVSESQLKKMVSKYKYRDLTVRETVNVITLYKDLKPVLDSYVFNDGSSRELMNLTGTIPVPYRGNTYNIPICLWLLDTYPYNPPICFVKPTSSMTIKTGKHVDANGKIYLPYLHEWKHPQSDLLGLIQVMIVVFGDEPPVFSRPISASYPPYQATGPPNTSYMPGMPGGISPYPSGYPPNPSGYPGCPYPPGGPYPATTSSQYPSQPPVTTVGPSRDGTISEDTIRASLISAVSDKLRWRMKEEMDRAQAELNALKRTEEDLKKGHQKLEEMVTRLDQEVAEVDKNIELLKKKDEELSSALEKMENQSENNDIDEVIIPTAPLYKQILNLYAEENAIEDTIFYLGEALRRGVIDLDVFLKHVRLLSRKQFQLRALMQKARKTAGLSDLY
smiles,measurement,setting,value
CN1C2CCCC1CC(NC(=O)c1nn(C)c3ccccc13)C2 (configuration not stated),outcome,[1],inactive
same,outcome,[2],inactive
same,Potency,[3],inactive
same,Potency,[4],inactive
same,Potency,[5],inactive
same,outcome,[6],inactive
same,outcome,[7],inactive
same,outcome,[8],inactive
same,Potency,[9],inactive
same,Potency,[10],inactive
same,Potency,[11],inactive
same,outcome,[12],inactive
same,outcome,[13],inactive
same,Potency,[14],inactive
same,Potency,[15],inactive
same,outcome,[16],inactive
same,viability change,[16],0.0672%
same,outcome,[17],inactive
same,Potency,[18],inactive
same,Potency,[19],inactive
same,outcome,[20],inactive
same,Potency,[21],inactive
same,Potency,[22],inactive
same,Potency,[23],inactive
same,outcome,[24],inactive
same,outcome,[25],inactive
same,outcome,[26],inactive
